# In PubChem BioAssay (NCATS):
# Results filed as inconclusive are left out. Entries that show only a call come without a potency. The source made the active and inactive calls. Unless noted, calls follow the shape of the dose curve; as a rule, active = well fitted curve in the direction sought with a large enough effect; inconclusive = small, poorly fitted or top-dose-only effect, or another doubt; inactive = no such curve, though single readings can be large; an effect the other way counts as inactive or inconclusive.
# Legend:
# [1] = Primary qHTS for inhibitors of nuclear receptor binding SET domain protein 2 (NSD2) in an isogenic RCH-ACV NSD2 p.E1099K mutant (9B) (AID 1645876); also: nearly all actives have a fitted effect of over 70% in size
# [2] = Primary qHTS for inhibitors of nuclear receptor binding SET domain protein 2 (NSD2) in an RCH-ACV wild type WT cells (2C) (AID 1645877); also: nearly all actives have a fitted effect of over 70% in size; also: potency is read from the fitted curve at half-maximal effect
# [3] = molecular target: Calcium and integrin-binding protein 1 (Homo sapiens) (UniProt Q99828); assay: Primary qHTS for Identification of Calcium Integrin Binding Protein 1 (CIB1) Competitor (AID 1508620);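 also: GST tagged CIB1 binding a fluorescein labelled alphaIIb integrin peptide tracer; top concentration of the series differs between compounds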
# Sequence of Calcium and integrin-binding protein 1 (Homo sapiens) (Q99828 whole entry, looked up): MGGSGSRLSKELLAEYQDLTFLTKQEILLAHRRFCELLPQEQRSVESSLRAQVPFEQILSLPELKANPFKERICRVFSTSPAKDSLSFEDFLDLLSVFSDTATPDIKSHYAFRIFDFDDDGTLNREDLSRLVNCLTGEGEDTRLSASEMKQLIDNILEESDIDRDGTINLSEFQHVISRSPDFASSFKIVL
# How it was run: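 Fluorescence polarization competition: GST-tagged CIB1 (1 uM final) preincubated with compound 15 min at room temperature, then FITC-labelled alphaIIb peptide (100 nM final) added. After 15 min at room temperature, polarization read at Ex 480/Em 540.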
# [4] = molecular target: Rap guanine nucleotide exchange factor 3 (Homo sapiens) (UniProt O95398); assay: Confirmatory qHTS for agonist of cAMP-regulated guanine nucleotide exchange factor 3 (EPAC1) (AID 1645881);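 also: EPAC1 catalysed release of BODIPY-GDP from Rap1B seen as fluorescence loss; nearly all actives have a fitted effect of over 75% in size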
# Sequence of Rap guanine nucleotide exchange factor 3 (Homo sapiens) (O95398 whole entry, looked up): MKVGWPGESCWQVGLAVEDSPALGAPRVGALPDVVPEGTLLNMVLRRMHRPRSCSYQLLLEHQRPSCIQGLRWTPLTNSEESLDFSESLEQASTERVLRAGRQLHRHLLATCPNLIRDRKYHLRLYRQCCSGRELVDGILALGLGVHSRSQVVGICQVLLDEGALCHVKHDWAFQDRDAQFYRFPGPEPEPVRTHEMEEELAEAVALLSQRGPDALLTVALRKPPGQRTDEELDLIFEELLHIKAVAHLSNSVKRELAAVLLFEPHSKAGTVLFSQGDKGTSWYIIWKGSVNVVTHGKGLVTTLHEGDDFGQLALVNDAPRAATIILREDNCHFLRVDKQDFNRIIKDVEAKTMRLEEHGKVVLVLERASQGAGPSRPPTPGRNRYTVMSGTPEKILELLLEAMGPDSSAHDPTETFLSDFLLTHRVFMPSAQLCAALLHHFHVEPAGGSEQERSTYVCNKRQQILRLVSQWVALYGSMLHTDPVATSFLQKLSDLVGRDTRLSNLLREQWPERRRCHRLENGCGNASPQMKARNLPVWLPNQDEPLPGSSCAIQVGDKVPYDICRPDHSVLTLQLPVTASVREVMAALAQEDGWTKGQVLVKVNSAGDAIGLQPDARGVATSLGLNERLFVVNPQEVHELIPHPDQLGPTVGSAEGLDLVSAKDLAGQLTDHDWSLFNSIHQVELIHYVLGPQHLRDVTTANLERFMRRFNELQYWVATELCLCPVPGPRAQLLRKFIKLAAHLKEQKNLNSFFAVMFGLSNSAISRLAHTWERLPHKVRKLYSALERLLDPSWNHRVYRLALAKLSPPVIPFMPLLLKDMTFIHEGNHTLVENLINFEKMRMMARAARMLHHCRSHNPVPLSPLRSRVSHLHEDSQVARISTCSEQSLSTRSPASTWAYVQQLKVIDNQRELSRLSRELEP
# [5] = molecular target: Cytochrome P450 2D6 (Homo sapiens) (UniProt P10635); assay: Cytochrome P450 family 2 subfamily D member 6 (CYP2D6) small molecule antagonists: luciferase biochemical (cell-free) qHTS assay (AID 1645840; active = well fitted curve in the direction sought with a large enough effect in the repeat runs; an effect the other way counts as inactive or inconclusive; also: nearly all actives have a fitted effect of over 55% in size; also: potency is read from the fitted curve at half-maximal effect)
# Sequence of Cytochrome P450 2D6 (Homo sapiens) (P10635 whole entry, looked up): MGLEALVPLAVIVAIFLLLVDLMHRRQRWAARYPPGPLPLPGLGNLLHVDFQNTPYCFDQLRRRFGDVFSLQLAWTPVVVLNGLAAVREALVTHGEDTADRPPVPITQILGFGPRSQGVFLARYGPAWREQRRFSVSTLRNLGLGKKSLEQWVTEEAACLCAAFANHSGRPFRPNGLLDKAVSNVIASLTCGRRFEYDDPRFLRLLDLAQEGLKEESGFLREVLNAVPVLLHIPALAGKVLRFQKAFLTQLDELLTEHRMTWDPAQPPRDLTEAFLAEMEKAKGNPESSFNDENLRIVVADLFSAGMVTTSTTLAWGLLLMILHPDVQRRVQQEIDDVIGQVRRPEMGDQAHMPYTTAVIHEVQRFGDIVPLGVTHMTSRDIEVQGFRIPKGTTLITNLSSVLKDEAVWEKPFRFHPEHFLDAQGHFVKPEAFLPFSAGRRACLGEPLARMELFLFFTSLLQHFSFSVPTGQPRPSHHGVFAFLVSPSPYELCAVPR
# How it was run: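 P450-Glo CYP2D6 system: proluciferin substrate converted by enzyme to luciferin, read by luminescence proportional to activity. Enzyme-substrate mix with compound 10 min at room temperature, then NADPH regeneration 1 h before detection reagent.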
# [6] = molecular target: Cytochrome P450 2C9 (Homo sapiens) (UniProt P11712); assay: Cytochrome P450 family 2 subfamily C member 9 (CYP2C9) small molecule antagonists: luciferase biochemical (cell-free) qHTS assay (AID 1645842; active = well fitted curve in the direction sought with a large enough effect in the repeat runs; an effect the other way counts as inactive or inconclusive; also: nearly all actives have a fitted effect of over 55% in size; also: potency is read from the fitted curve at half-maximal effect)
# Sequence of Cytochrome P450 2C9 (Homo sapiens) (P11712 whole entry, looked up): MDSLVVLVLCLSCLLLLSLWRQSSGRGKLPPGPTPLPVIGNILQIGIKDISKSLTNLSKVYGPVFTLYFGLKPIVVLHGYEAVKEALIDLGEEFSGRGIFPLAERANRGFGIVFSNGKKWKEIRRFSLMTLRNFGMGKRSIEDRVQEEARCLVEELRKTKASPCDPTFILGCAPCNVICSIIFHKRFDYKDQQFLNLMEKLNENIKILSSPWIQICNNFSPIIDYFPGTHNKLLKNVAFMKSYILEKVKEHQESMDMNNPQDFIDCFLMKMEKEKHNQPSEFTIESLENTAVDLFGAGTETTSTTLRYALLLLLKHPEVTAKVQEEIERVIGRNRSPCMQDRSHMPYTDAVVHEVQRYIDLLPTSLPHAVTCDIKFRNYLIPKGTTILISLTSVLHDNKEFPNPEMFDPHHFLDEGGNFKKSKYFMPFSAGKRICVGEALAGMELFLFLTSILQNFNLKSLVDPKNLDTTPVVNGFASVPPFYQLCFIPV
# How it was run: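 P450-Glo CYP2C9 system: proluciferin substrate with enzyme in mix containing 0.4% BSA, 10 min at room temperature, then NADPH regeneration solution added and incubated 1 h at 37C. Detection reagent stopped reaction; luminescence read after 20 min as RLU.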
# [7] = molecular target: Rap guanine nucleotide exchange factor 3 (Homo sapiens) (UniProt O95398); assay: Confirmatory qHTS for antagonist of cAMP-regulated guanine nucleotide exchange factor 3 (EPAC1) (AID 1645880); details: EPAC1 Rap1B-BODIPY-GDP exchange, fluorescence; also: potency is read from the fitted curve at half-maximal effect; nearly all actives have a fitted effect of over 55% in size
# How it was run: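 Released BODIPY-GDP fluoresces less than Rap1-bound BODIPY-GDP; the signal is followed at 480/540 nm at 5-min intervals over 30 min, after 5 min at room temperature. Reactions contain 100 nM EPAC1, 250 nM RAP1B-BODIPY-GDP and 50 uM GDP; results are normalized to ATA and DMSO.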
structure (smiles),measurement,setting,value
O=C(O)CCc1ccc(NCc2cccc3c2CCCN3CCOc2ccccc2)cc1F,Potency,[1],inactive
same,Potency,[2],inactive
Cc1ncc(Cl)cc1NCc1ccc(C(=O)NC(CC2CCCC2)C(=O)NC2CC2)s1 (stereo not drawn),Potency,[3],inactive
same,Potency,[2],14.8 µM (active)
C=C1CCC2C(C)(C)CC(O)CC2(C)C1CCC(C)CCOC(=O)CCC(=O)O (stereo not drawn),Potency,[1],inactive
Cc1cc(C)c2nc(-c3ccccn3)cc(C(=O)Nc3ccc(S(=O)(=O)Nc4onc(C)c4C)cc3)c2c1,Potency,[3],inactive
same,outcome,[4],inactive
Oc1ccc2c(-c3c(-c4ccccn4)nn4c3CCC4)ccnc2c1,Potency,[5],inactive
same,Potency,[6],inactive
CCc1nnc(NS(=O)(=O)c2ccc(NC(=S)NC(=O)/C=C/c3ccc(F)cc3)cc2)s1,Potency,[1],inactive
same,Potency,[2],inactive
same,Potency,[7],37.9 µM (active)
same,outcome,[4],inactive
CCCc1[nH]nc2c1C(c1cc(Cl)cc(Cl)c1O)C(C#N)=C(N)O2 (stereo not drawn),Potency,[5],2.13 µM (active)
same,Potency,[6],12 µM (active)
N=C(N)c1ccc2nc(-c3cc(CC(=O)NC(CC(=O)O)C(=O)O)cc(-c4cc(S(N)(=O)=O)ccc4O)c3O)[nH]c2c1 (stereo not drawn),Potency,[1],inactive
same,Potency,[2],inactive
C=C(C(=O)OC)[C@]12O[C@@](C)(CC[C@@]3(O)/C(=C\C)C(=O)O[C@]3(C)C[C@@H]1OC(=O)C(CO)CN1CCCC1C(=O)O)CC2=O (stereo partly drawn),Potency,[3],inactive
same,Potency,[2],6.82 µM (active)
C/C=C(\C)C(=O)O[C@H]1C=CC(=O)O[C@H]1/C=C/[C@H](O)[C@@H](C)O,Potency,[3],inactive
same,Potency,[2],23 µM (active)
N#CN1CCC[C@@H](n2nc(-c3ccc(Oc4ccc(F)cc4F)cc3)c(C(N)=O)c2N)C1,Potency,[3],inactive
same,Potency,[2],16.6 µM (active)
